The panel holds about 83,000 compounds, 20% with a hit somewhere; the sample as a whole holds those more often.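 The test compound was applied at a single concentration to cells in 96-well plates for 48 hours, and percent growth was recorded.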 Values without a mark were called inactive. Activity calls are given as the source filed them. The calls were made as follows: active = growth percent below 10; inactive = the rest.

Among the test systems are DU-145 prostate; K-562 leukemia; MALME-3M melanoma; MDA-MB-231 breast; RXF 393 renal; SF-268 CNS; SF-295 CNS; SF-539 CNS; UACC-257 melanoma; M14 melanoma; HCT-15 colon; HT29 colon; SNB-19 CNS; U251 CNS; PC-3 prostate; SK-MEL-5 melanoma; UACC-62 melanoma; LOX IMVI melanoma; SK-MEL-28 melanoma.
Common to all, as to assay: NCI-60 one-dose screen, 48 h (100 = growth as untreated, 0 = no growth, -100 = all killed)
Holding throughout (conditions): 10 µM unless noted

On to `NC(=N\N=C/c1ccccc1[N+](=O)[O-])/C(N)=N\N=C/c1ccccc1[N+](=O)[O-]`, for which the growth in the experiment on DU-145 prostate was 107%; in the experiment on K-562 leukemia, 101%; in the experiment with MALME-3M melanoma, 146%; in the experiment with MDA-MB-231 breast, 107%; in the experiment on RXF 393 renal, 103%; with SF-268 CNS, 99.7%. The growth was 105% in the experiment with SF-295 CNS; 97.2% with SF-539 CNS; 113% with UACC-257 melanoma; 111% in the experiment on M14 melanoma; 105% with HCT-15 colon; 103% with HT29 colon. The growth in the experiment with SNB-19 CNS was 106%; in the experiment with U251 CNS, 108%; in the experiment on PC-3 prostate, 102%; in the experiment with SK-MEL-5 melanoma it was 105%; in the experiment with UACC-62 melanoma, 108%; with LOX IMVI melanoma, 104%. For the same molecule, the growth with SK-MEL-28 melanoma is 118%.
As for `CC1=C([Se]CC(OC(=O)[C@@H](CO)NC(=O)OC(C)(C)C)C(=O)NC(C)(C)C)C(=O)c2ccccc2C1=O` (some centres not stated), the growth was -71.1% (active) in the experiment with DU-145 prostate; -37% (active) with K-562 leukemia; -64.9% (active) in the experiment with MALME-3M melanoma; -82.2% (active) in the experiment on MDA-MB-231 breast; -86.2% (active) in the experiment on RXF 393 renal; -75.1% (active) in the experiment on SF-268 CNS. The growth in the experiment with SF-295 CNS is -37.4% (active); in the experiment on SF-539 CNS it was -100% (active); in the experiment on UACC-257 melanoma, -87.1% (active); with M14 melanoma it was -100% (active); with HCT-15 colon, -74.1% (active); with HT29 colon, -8.15% (active). Also, the growth in the experiment on SNB-19 CNS was -100% (active); in the experiment with U251 CNS it was -95.2% (active); in the experiment on PC-3 prostate, -71.8% (active); in the experiment with SK-MEL-5 melanoma, -98.2% (active); in the experiment with UACC-62 melanoma, -100% (active); with LOX IMVI melanoma, -96.4% (active). Besides, the growth in the experiment with SK-MEL-28 melanoma was -100% (active).
With `COc1ccc(-c2nc3c(c(=O)n2C(C)=O)C(c2ccc(Cl)cc2)c2sc4c(Cl)cccc4c2O3)cc1` (configuration not stated), the growth is -5.67% (active) in the experiment with DU-145 prostate; 2.48% (active) with K-562 leukemia; 39.8% in the experiment on MALME-3M melanoma; -41.2% (active) in the experiment with MDA-MB-231 breast; -27.4% (active) in the experiment with RXF 393 renal; -9.95% (active) in the experiment with SF-268 CNS. Also, the growth is 1.12% (active) in the experiment on SF-295 CNS; -51.8% (active) in the experiment with SF-539 CNS; 12.2% in the experiment with UACC-257 melanoma; -36.3% (active) in the experiment on M14 melanoma; -29.1% (active) in the experiment on HCT-15 colon; -49.4% (active) with HT29 colon. Besides, the growth in the experiment on SNB-19 CNS is 12.7%; in the experiment on U251 CNS, -34.3% (active); in the experiment on PC-3 prostate, 1.24% (active); in the experiment with SK-MEL-5 melanoma it was -23.3% (active); in the experiment with UACC-62 melanoma, 5.57% (active); in the experiment on LOX IMVI melanoma, -49.6% (active). Also, in the experiment with SK-MEL-28 melanoma, the growth is 23.4%.
As for `c1csc(-c2c3ccc(=[N+]4CCCCC4)cc-3oc3cc(N4CCCCC4)ccc23)c1`, the growth in the experiment on DU-145 prostate is -96.6% (active); in the experiment on K-562 leukemia, -29.5% (active); with MALME-3M melanoma, -58.8% (active); in the experiment on MDA-MB-231 breast, -50.9% (active); in the experiment with RXF 393 renal, -97% (active); in the experiment on SF-268 CNS, -88.8% (active). In addition, the growth with SF-295 CNS was -53.7% (active); with SF-539 CNS, -91.3% (active); with UACC-257 melanoma it was -69.8% (active); with M14 melanoma, -87.8% (active); with HCT-15 colon, -70% (active); in the experiment on HT29 colon, -74.2% (active). The growth was -87.6% (active) with SNB-19 CNS; -71.7% (active) with U251 CNS; -65.7% (active) with PC-3 prostate; -90.5% (active) in the experiment with SK-MEL-5 melanoma; -76.1% (active) in the experiment on UACC-62 melanoma; -76.2% (active) in the experiment with LOX IMVI melanoma. For the same molecule, the growth in the experiment on SK-MEL-28 melanoma was -66.4% (active).
`C[C@]12CC[C@@H]3c4cc(OC(F)F)c(O)cc4CC[C@H]3[C@@H]1CC[C@@H]2OS(N)(=O)=O`: the growth in the experiment on DU-145 prostate is 9.56% (active); with K-562 leukemia, 14.1%; with MALME-3M melanoma, 27.1%; with MDA-MB-231 breast it was 50.9%; in the experiment on RXF 393 renal it was 19.1%; in the experiment with SF-268 CNS it was 58.3%. The growth in the experiment on SF-295 CNS is 12.8%; in the experiment on SF-539 CNS, 5.62% (active); with UACC-257 melanoma it was 71.8%; in the experiment on M14 melanoma, 17.6%; in the experiment with HCT-15 colon, 26.6%; in the experiment on HT29 colon, 19.5%. In addition, the growth was 51% in the experiment with SNB-19 CNS; 30% with U251 CNS; 26.7% in the experiment with PC-3 prostate; 0.18% (active) in the experiment with SK-MEL-5 melanoma; 48% with UACC-62 melanoma; 40.4% in the experiment on LOX IMVI melanoma. Moreover, the growth in the experiment with SK-MEL-28 melanoma was 57.4%.
For the molecule `Cn1c2c(c3ccc(Cl)c(Cl)c31)C(C#N)C1(CCNCC1)NC2=O` (configuration not stated), the growth was 69.1% with DU-145 prostate; 26.1% in the experiment on K-562 leukemia; 58.1% with MALME-3M melanoma; 42.2% in the experiment with MDA-MB-231 breast; 25.9% in the experiment with RXF 393 renal; 48.6% in the experiment with SF-268 CNS. Besides, the growth with SF-295 CNS is 58.3%; with SF-539 CNS, 56.8%; in the experiment on UACC-257 melanoma, 39.9%; in the experiment with M14 melanoma it was 16.1%; in the experiment with HCT-15 colon, 47.2%; with HT29 colon, 9.42% (active). The growth was 57.2% in the experiment with SNB-19 CNS; 47.7% in the experiment with U251 CNS; 20.5% in the experiment with PC-3 prostate; 59.6% with SK-MEL-5 melanoma; -46.5% (active) in the experiment on UACC-62 melanoma; 14.2% in the experiment on LOX IMVI melanoma. The growth in the experiment with SK-MEL-28 melanoma was -81.4% (active).
As to `O=C(/C=C/c1c(Cl)nc2sccn12)c1ccc(F)c(F)c1`, the growth in the experiment with DU-145 prostate is 96.1%; in the experiment with K-562 leukemia it was 48.1%; in the experiment on MALME-3M melanoma, 113%; in the experiment on MDA-MB-231 breast, 81.8%; in the experiment on RXF 393 renal it was 69.7%; with SF-268 CNS, 81.4%. Also, the growth with SF-295 CNS is 91.9%; in the experiment on SF-539 CNS it was 96.5%; in the experiment on UACC-257 melanoma, 73.9%; in the experiment on M14 melanoma it was 87.2%; in the experiment with HCT-15 colon, 90.4%; in the experiment with HT29 colon it was 87%. In addition, the growth was 87.9% in the experiment on SNB-19 CNS; 90.7% in the experiment on U251 CNS; 78.8% in the experiment with PC-3 prostate; 66.4% with SK-MEL-5 melanoma; 68.7% in the experiment on UACC-62 melanoma; 92% in the experiment with LOX IMVI melanoma. Moreover, in the experiment with SK-MEL-28 melanoma, the growth is 96%.
On to `Cc1ccc2nc(NC(=O)CSc3nc(Nc4ccc([N+](=O)[O-])cc4)c(C#N)c(-c4ccccc4)n3)sc2c1`, for which the growth with DU-145 prostate is 104%; with K-562 leukemia, 87.6%; with MALME-3M melanoma, 110%; in the experiment on MDA-MB-231 breast, 93.7%; in the experiment with RXF 393 renal it was 92.7%; with SF-268 CNS, 93.7%. The growth with SF-295 CNS was 95.6%; with SF-539 CNS, 92.8%; in the experiment on UACC-257 melanoma, 105%; in the experiment on M14 melanoma it was 114%; with HCT-15 colon, 93.6%; in the experiment with HT29 colon it was 96.7%. Moreover, the growth with SNB-19 CNS is 93.9%; with U251 CNS it was 93.2%; in the experiment on PC-3 prostate it was 93.8%; in the experiment on SK-MEL-5 melanoma, 98%; with UACC-62 melanoma, 86%; with LOX IMVI melanoma, 96.7%. In the experiment on SK-MEL-28 melanoma, the growth is 109%.
